# Compounds with a hit are over-represented: about 1.9% of the library has one in this group of screens.
# Efa HMGR inh: inhibitors of class II HMG-CoA reductase from Enterococcus faecalis; purified E. faecalis HMGR, NADPH absorbance 340 nm kinetic; 190,000 compounds, 0.41% hits; inhibition, % at 10 µM;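 active = inhibition above a set limit, the median over all tested compounds plus 3 SD, cut at about 9.5% in these data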;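 also: enzyme runs in reverse so mevalonate oxidation gives rising NADPH absorbance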
# PGE2 EP2 inh: EP2 receptor (human) inhibition; C6 glioma cells expressing human EP2, cAMP TR-FRET; cells stimulated with saturating PGE2; P43116; inhibition, % at 25 µM; 260,000 compounds, 0.52% hits;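 active = percent inhibition above 40 after rounding to a whole number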;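 also: rat C6 glioma host cells with rolipram phosphodiesterase inhibitor present; the protocol text gives 20 µM as final concentration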
# Furin inh: blocks human furin protease activity; P09958; 220,000 compounds, 0.061% hits; inhibition, % at 20 µM or 30 µM; purified furin, fluorogenic substrate cleavage; in the data active = inhibition above about 25%
# Target sequence (P09958 108-714 limits assumed): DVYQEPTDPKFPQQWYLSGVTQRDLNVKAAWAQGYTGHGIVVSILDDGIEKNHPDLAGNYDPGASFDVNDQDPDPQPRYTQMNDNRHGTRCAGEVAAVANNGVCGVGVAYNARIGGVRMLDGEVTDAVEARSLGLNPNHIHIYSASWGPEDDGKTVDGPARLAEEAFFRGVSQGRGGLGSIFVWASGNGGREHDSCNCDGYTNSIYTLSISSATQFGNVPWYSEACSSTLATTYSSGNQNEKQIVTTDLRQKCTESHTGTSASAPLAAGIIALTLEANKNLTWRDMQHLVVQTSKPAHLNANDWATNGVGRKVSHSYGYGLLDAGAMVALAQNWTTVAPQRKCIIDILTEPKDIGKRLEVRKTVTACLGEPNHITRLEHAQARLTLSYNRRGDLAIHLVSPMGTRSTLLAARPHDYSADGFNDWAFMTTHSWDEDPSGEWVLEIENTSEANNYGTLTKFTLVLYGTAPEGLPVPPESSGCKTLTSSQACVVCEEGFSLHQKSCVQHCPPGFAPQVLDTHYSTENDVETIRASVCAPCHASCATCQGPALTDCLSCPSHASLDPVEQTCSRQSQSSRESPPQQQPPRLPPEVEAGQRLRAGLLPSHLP
# EP2 modulator: modulators of human EP2 prostaglandin E2 receptor. P43116. 260,000 compounds, 0.83% hits. EP2-expressing cells, cAMP HTRF FRET, PGE2 co-stimulation. induction, % at 25 µM;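 active = compounds whose cAMP rise, as percent of the full-agonist control response, exceeds 60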;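 also: rat C6 glioma line stably carrying human EP2 under a CMV promoter; the protocol text gives 20 µM as final concentration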
# m-calpain inh: inhibitors of pig calpain II; 220,000 compounds, 0.37% hits; inhibition, % at 16 µM; purified calpain II, fluorogenic peptide substrate, 30 min;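 active = inhibition above about 50%, limit read from the data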
# Hits are given with their value; - = inactive; . = no result given; ! = not active in a repeat.
SMILES,Efa HMGR inh,PGE2 EP2 inh,Furin inh,EP2 modulator,m-calpain inh
Cn1c(=O)n(CCc2ccccc2)c(=O)c2c1nc1n2CCCN1CCc1ccccc1,-,-,-,-,68.7
CN(C)CCCN1c2ccccc2Sc2cnccc21,.,44.9,.,-,.
CCCCC[C@H](O)/C=C/[C@@H]1[C@@H](C/C=C\CCCC(=O)OC)[C@@H](O)C[C@H]1O,-,-,-,-,-
CN(C)CCC1Sc2ccccc2Oc2ccccc21 (stereo not drawn),-,-,-,-,-
CSc1ccc(N=Nc2c(C)[nH]n(C)c2=O)cc1,.,-,25.9,-,-
O=C(CSc1nc2ccccc2cc1Cc1ccccc1)Nc1nccs1,.,-,.,64,.
Cc1ccc(CN(C)CC(=O)Nc2ccc3c(c2)CCC3)cc1,14,-,-,-,-
O=C1CCCN1c1ccc(S(=O)(=O)NC2(c3ccc(Cl)cc3)CC2)cc1,.,-,.,-,.
Nc1cc2nsnc2cc1Br,-,138,-,-,-
CCOC(=O)c1[nH]c(C)c(CN2CCC3(CC2)NC(=O)c2ccccc2O3)c1C,.,-,.,-,.
Cc1ccc(NC(=O)c2cc(N3C(=O)C=CC3=O)ccc2N2CCOCC2)cc1Cl,-,94,-,-,-
COc1cc2cc(C(c3nnnn3C(C)(C)C)N3CCc4ccccc43)c(=O)[nH]c2cc1OC (stereo not drawn),-,150,-,-,-
CC(=O)NN1C(=O)/C(=C2/Sc3cc(Cl)c(Cl)cc3N2C)SC1=S,.,-,.,-,.
CCN(CC)C(=O)Cn1nc(-c2ccco2)n(-c2cccc(C)n2)c1=O,.,.,.,-,.
C=CCNC(=O)c1c(NC(=O)c2ccc(OC)c(OC)c2)sc2c1CCCC2,.,-,.,66,.
Cc1ccc(Nc2nc(-c3ccc(S(=O)(=O)N4CCOCC4)cc3)cs2)cc1Cl,-,-,-,-,60
CCCCCC(=O)N(CN1C(=O)CCC1=O)c1ccccc1,-,-,31.5,-,-
CCN(CC)COC(=S)S,.,-,.,-,.
CC(C)Cn1c(N)c(C(=O)COC(=O)c2ccc3c(c2)OCCO3)c(=O)n(C)c1=O,-,-,-,-,-
Cn1c(SCC(=O)Nc2ccc(F)cc2)nnc1-c1cccs1,.,-,.,-,.
Cc1oc2c(c1CC(=O)NCCCc1ccc(F)cc1)C(=O)CC(C)(C)C2,.,-,.,-,.
CCN(CC)CC[n+]1c2ccccc2n2c(C)c(-c3ccccc3)[nH]c21,.,-,.,-,.
Clc1ccc(-c2nsc3c(N4CCNCC4)ncnc23)cc1,.,-,.,-,.
Cc1cc2cc(CN(CCc3ccccc3)Cc3nnnn3C3CCCCC3)c(=O)[nH]c2cc1C,.,-,.,66,.
CC[C@H](CCC(C)[C@H]1CCC2C3CCC4C[C@@H](O)CC[C@]4(C)C3CC[C@@]21C)C(C)C (stereo partly drawn),.,-,.,-,.
SMILES,Efa HMGR inh,PGE2 EP2 inh,Furin inh,EP2 modulator,m-calpain inh
Clc1ccc2[nH]c3c(N4CCC5(CC4)OCCO5)ncnc3c2c1,-,45.7,-,-,-
CCOc1ccccc1NC(=O)C1CCN(C(=O)c2ccc(Cl)cc2Cl)CC1,.,-,.,-,.
COc1cc2[nH]c(=O)c(C(=O)NCc3ccco3)c(O)c2cc1OC,.,-,.,-,.
CCSc1cc(C)nc(NC(=O)CC)n1,.,-,.,-,.
Cc1[nH]nc2c1C1(CCC3(CC1)OCCO3)C(C#N)=C(N)O2,10,-,-,-,-
CC1(C)Cc2c(sc3c2c(=N)n(Cc2ccco2)c(=O)n3Cc2ccc(Cl)cc2)CO1,-,-,-,60.9,-
Cn1c(=O)c2c(nc(OCc3ccccc3)n2C)n(C)c1=O,-,-,-,-,-
CN(C)CCC[C@@H]1c2ccccc2Oc2ccc(C(F)(F)F)cc21,.,58,.,-,.
Cc1ccc2c(c1)N(CC(=O)N1c3ccccc3Sc3ccccc31)C(=O)CO2,.,-,.,63,.
OC(c1cc(C(F)(F)F)nc2c(C(F)(F)F)cccc12)C1CCCCN1 (stereo not drawn),.,-,.,-,.
Cc1ccc(NC(=O)CCc2ccc(S(=O)(=O)N3CCOCC3)cc2)c(C)c1,15,-,-,-,-
Fc1c(F)c(C(F)(F)F)c(F)c(F)c1N/N=C\c1cccs1,-,123.8,-,-,-
CC(C)OCCCNC(=O)c1ccc(CN2CCOCC2)cc1,.,-,.,-,.
CC(C)Oc1cc(CCC(=O)Nc2nc3c(s2)CCc2c-3cnn2C)on1,.,-,.,-,.
Cc1nccn1-c1ccc(CN(CCCn2ccnc2)Cc2ccccc2F)cc1,.,-,.,-,.
CC1=NN(c2ccc(C)cc2C)C(=O)C1C(c1ccccc1)C1C(=O)N(c2ccc(C)cc2C)N=C1C (stereo not drawn),9.6,-,-,-,-
O=C(N/C=N/OCc1ccc(Cl)cc1Cl)NOCc1ncc(C(F)(F)F)cc1Cl,-,-,-,61.1,-
CCc1cc2cc3c(cc2nc1SCC(=O)NNC(=O)c1ccccc1)OCO3,.,-,.,-,.
CCOc1cccc(CNn2cnnc2)c1OCc1ccccc1Cl,-,-,-,-,-
CCCCCCn1c(CN2CCN(CCO)CC2)nc2c1c(=O)n(C)c(=O)n2C,-,-,-,-,-
CCn1cc(C(=O)O)c(=O)c2cc(F)c(N3CCN(C(=O)c4cccnc4)CC3)cc21,.,-,.,-,.
CCc1ccc2[nH]c(=O)c(CN(Cc3ccccc3OC)Cc3nnnn3C(C)(C)CC)cc2c1,.,-,.,61,.
Cc1c(OCC#N)ccc2c(-c3ccccc3)cc(=O)oc12,.,-,.,-,.
CCc1ccccc1NC(=O)CSc1nc2ccc(OC)cc2cc1C,.,-,.,70,.
c1ccc(CSc2ccc(-c3cccs3)nn2)nc1,12,-,-,-,-
SMILES,Efa HMGR inh,PGE2 EP2 inh,Furin inh,EP2 modulator,m-calpain inh
CN(Cc1ccccc1)c1nc2c(c(=O)[nH]c(=O)n2C)n1CCO,.,-,.,-,.
CC(C)n1c(=S)[nH]c2scc(-c3cccs3)c2c1=O,.,71,-,-,59
COc1ccc(N2CCN(c3oc(COc4ccc(Cl)cc4Cl)nc3C#N)CC2)cc1,-,-,-,-,51.2
O=c1c2ccccc2c2ccccc2c(=O)n1-c1cc2c3ccccc3ccc2c2ccccc12,.,49,.,-,.
CC(CCC(=O)O)(c1cc(Br)c(O)c(Br)c1)c1cc(Br)c(O)c(Br)c1,.,39.7,.,-,.
CCc1c(C)nc(NC2CCN(C(=O)C(C)(C)c3ccc(Cl)cc3)CC2)[nH]c1=O,.,-,.,-,.
O=C(c1cccs1)N1CCN(c2ncnc3c2cnn3-c2ccccc2)CC1,.,-,.,-,.
C=CCn1c2cc(C)oc2c2cnn(CC(=O)NCc3cccs3)c(=O)c21,.,.,.,-,.
CCOC(=O)c1cc(C(=O)OCC)c(=S)[nH]c1O,.,-,.,-,.
Cc1cc(C(=O)O)ccc1-n1c(C)cc(/C=C(/C#N)C(=O)Nc2ccccc2)c1C,-,-,-,-,59
O=c1c2[nH]c3ccc(Cl)cc3c2ncn1CCN1CCCCC1,-,-,-,-,-
CCN(CC)c1ccc(CN2CCc3c(nc(N4CCCC(C)C4)[nH]c3=O)C2)c(OC)c1 (stereo not drawn),.,-,.,-,.
O=c1c2c3c(sc2[nH]c(=S)n1Cc1ccco1)CCC3,.,40.1,-,-,-
Cc1ccc(S(=O)(=O)O[C@H]2C[C@@H](C(C)(C)C)CC[C@@H]2c2ccccc2)cc1,.,43,.,-,.
CC(C)(C)[C@H]1C=C(C(=O)N2CCN(Cc3ccc4c(c3)OCO4)CC2)O[C@@H](OCc2ccc(CO)cc2)C1,19.2,-,-,-,-
